Key:
Experiment in all cases: PBM binding z-score (relative to random genomic background probes); higher = stronger binding; sequences stand for … in GC…GCGATTGACAGCGTAGAATGAAGG
[1] = test system: FXR:RXRa (NR concentration 270 nM, RXRa partner concentration 90 nM)
Method in brief: (§1)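 On custom Agilent 4×180K arrays, double-stranded probes with 34-nt variable regions carried direct-repeat seeds, single-nucleotide variants, half-site ablations or random human genomic background. Ligand-free nuclear receptor dimers were applied for 1 h, and binding was read with antibodies against each partner (one per run). Binding z-scores come from regression-normalized fluorescence, with the random background probes as reference.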

[2] = test system: LXRa:RXRa (NR concentration 270 nM, RXRa partner concentration 90 nM)
Method in brief: as §1

[3] = test system: LXRa homodimer (NR concentration 270 nM)
Method in brief: as §1

[4] = test system: LXRb:RXRa (NR concentration 270 nM, RXRa partner concentration 90 nM)
Method in brief: as §1

[5] = test system: LXRb homodimer (NR concentration 270 nM)
Method in brief: as §1

[6] = test system: PPARa:RXRa (NR concentration 270 nM, RXRa partner concentration 90 nM)
Method in brief: as §1

[7] = test system: PPARg:RXRa (NR concentration 180 nM, RXRa partner concentration 90 nM)
Method in brief: as §1

[8] = test system: PPARg:RXRa 270nM:90nM, anti-RXR (NR concentration 270 nM, RXRa partner concentration 90 nM)
Method in brief: as §1

[9] = test system: PPARg:RXRa 30nM:10nM, anti-RXR (NR concentration 30 nM, RXRa partner concentration 10 nM)
Method in brief: as §1

[10] = test system: PPARg:RXRa 90nM:30nM, anti-RXR (NR concentration 90 nM, RXRa partner concentration 30 nM)
Method in brief: as §1

[11] = test system: PPARg:RXRa DBDmut IVT, anti-RXR (DBD mutation: RXRa K156A/R161A, NR concentration 270 nM, RXRa partner concentration 90 nM)
Method in brief: as §1

[12] = test system: PPARg:RXRa IVT, anti-PPARg (NR concentration 270 nM, RXRa partner concentration 90 nM)
Method in brief: as §1

[13] = test system: PPARg DBDmut:RXRa IVT, anti-PPARg (DBD mutation: PPARg1 K132A/R137A, NR concentration 270 nM, RXRa partner concentration 90 nM)
Method in brief: as §1

[14] = test system: PPARg DBDmut IVT, anti-PPARg (DBD mutation: PPARg1 K132A/R137A, NR concentration 270 nM)
Method in brief: as §1

[15] = test system: PPARg homodimer (NR concentration 180 nM)
Method in brief: as §1

[16] = test system: PXR:RXRa (NR concentration 270 nM, RXRa partner concentration 90 nM)
Method in brief: as §1

[17] = test system: PXR homodimer (NR concentration 270 nM)
Method in brief: as §1

[18] = test system: RARa:RXR (NR concentration 270 nM, RXRa partner concentration 90 nM)
Method in brief: as §1

[19] = test system: RARa homodimer (NR concentration 270 nM)
Method in brief: as §1

[20] = test system: RARb:RXRa (NR concentration 270 nM, RXRa partner concentration 90 nM)
Method in brief: as §1

| Sequence | PBM binding z-score [1] | PBM binding z-score [2] | PBM binding z-score [3] | PBM binding z-score [4] | PBM binding z-score [5] | PBM binding z-score [6] | PBM binding z-score [7] | PBM binding z-score [8] | PBM binding z-score [9] | PBM binding z-score [10] | PBM binding z-score [11] | PBM binding z-score [12] | PBM binding z-score [13] | PBM binding z-score [14] | PBM binding z-score [15] | PBM binding z-score [16] | PBM binding z-score [17] | PBM binding z-score [18] | PBM binding z-score [19] | PBM binding z-score [20] |
| --- | --- | --- | --- | --- | --- | --- | --- | --- | --- | --- | --- | --- | --- | --- | --- | --- | --- | --- | --- | --- |
| ATACCAAGGTGATGGTGAGGTCGTTGATACTAAC | 0.921 | 0.64 | 0.268 | 1.09 | -0.372 | 1.56 | 0.532 | 0.222 | 0.0287 | 0.21 | 0.223 | 1.12 | 0.793 | 0.597 | 1.2 | 2.71 | 1.55 | 1.47 | 0.462 | 1.17 |
| CGTGCAAGGTCAATGCTAGGTCAGTGAAAGCATT | 6.79 | 5.7 | 1.91 | 4.42 | 0.212 | 5.53 | 4.26 | 5.03 | 1.47 | 3.77 | 3.32 | 4.08 | 0.426 | -0.53 | 3.59 | 4.91 | 0.967 | 6.46 | 0.996 | 5.34 |
| CGAACTTGGTCAGAACAGGACAGTGAAGGATGAT | -0.314 | -0.426 | -0.321 | -0.516 | -0.663 | -0.129 | 0.567 | -0.142 | -0.0842 | -0.55 | -0.158 | 0.0276 | 0.221 | -0.53 | -0.163 | -0.41 | 0.0699 | 0.0937 | -0.39 | 0.542 |
| TCTAGTTGGTCAAATGTCACACACTCGAAATGCG | 0.894 | 0.965 | 0.736 | 1.29 | 0.913 | 2.93 | 5.26 | 6.74 | 5.88 | 7.55 | 2.7 | 3.59 | 1.9 | 2.34 | 2.58 | 1.09 | 0.666 | 1.67 | 1.52 | 1.89 |
| AGCTCTAGGTAAAGTTCAGTGAAAGATCGATAGA | 0.591 | 1.3 | 0.886 | 0.579 | -0.0933 | 1.83 | 1.55 | 2.93 | 0.866 | 2.37 | 2.67 | 1.47 | 0.472 | 0.107 | 0.759 | 1.27 | 1.19 | 0.896 | 0.442 | 2.67 |
| ACTAGTTGGTCAGCTGAGGTCACACGCAATTCGG | 4.13 | 3.59 | 2.5 | 3.3 | 0.152 | 3.71 | 1.57 | 2.37 | 0.407 | 1.44 | 1.54 | 2.63 | 0.387 | 0.616 | 2.87 | 5.51 | 1.79 | 4.68 | 0.262 | 3.53 |
| TGTCAAAGTTCAAAGGTAACGAAAGTATCCACAC | 7.51 | 6.49 | 4.27 | 5.02 | 1.67 | 6.08 | 9.12 | 7.76 | 6.04 | 7.45 | 0.62 | 4.53 | 1.27 | 1.66 | 3.32 | 5.76 | 3.79 | 6.83 | 1.29 | 5.22 |
| GCTAGCAGGCCATTTGTGTCACTCAATGACGGGC | -0.539 | -0.568 | -1.12 | -1.03 | -0.864 | -0.398 | 0.274 | -0.38 | -0.669 | -0.744 | 1.46 | 0.556 | -0.775 | -0.917 | -0.822 | -0.691 | -0.552 | -0.532 | -0.827 | 0.161 |
| TGTCAAAGTTCCAAGGTAACGTAAGTATCCACAC | 0.32 | 0.139 | -0.0669 | 0.284 | 0.0682 | 0.321 | 0.758 | 1.18 | 0.448 | 1.04 | -0.29 | 1.18 | 0.991 | 0.288 | 0.137 | 0.082 | 0.35 | 0.56 | 0.373 | 0.659 |
| TCTATTAGTTGAAGGGCAACCGGCGAGTCCGTTT | 0.888 | 1.19 | 0.417 | 0.88 | 0.229 | 0.966 | -0.211 | 2.04 | 3.53 | 2.92 | 2.36 | 0.473 | 0.341 | 0.729 | 1.25 | 0.943 | 0.705 | 0.455 | 0.951 | 1.74 |
| CTCGAAAGGTCGCGCTCAGGTGAGTATACCAAAC | 5.56 | 4.34 | 0.0163 | 3.5 | 0.0326 | 5.16 | 3.37 | 4.57 | 1.32 | 2.97 | 1.22 | 2.52 | 1.3 | 0.149 | 2.13 | 3.65 | -0.145 | 4.74 | -0.225 | 4.46 |
| ATCTATAGGTAACAAGTTCAGTGAAAGAGAGGAC | 0.766 | 1.11 | 0.709 | 0.927 | 0.629 | 1.64 | 1.46 | 1.66 | 0.781 | 1.46 | 2.14 | 1.83 | 1.5 | 1.51 | 1.15 | 1.72 | 1.68 | 1.74 | 1.48 | 1.72 |
| CCTAGTTAGTCAAGGTCACACACGCTATAGGTAC | 4.07 | 4.91 | 3.93 | 3.98 | 1.49 | 3.99 | 2.29 | 2.75 | 1.02 | 1.79 | 1.6 | 2.69 | 1.12 | 1.42 | 3.64 | 4.25 | 2.22 | 4.4 | 2.9 | 4.01 |
| CGTCCAAGGTCAATGCTAGGTTAGTGAAAGCATT | 6.49 | 4.7 | 0.436 | 3.76 | 0.627 | 5.08 | 3.32 | 4.3 | 1.15 | 2.85 | 2.98 | 3.27 | 0.204 | -0.204 | 2.37 | 3.78 | 0.753 | 3.88 | 0.52 | 5.04 |
| TCGAGTATGTTAGTCGGGGCATTCAGCCAACATA | -0.336 | -0.354 | -0.761 | 0.103 | -0.713 | -0.0801 | -0.372 | 0.0519 | 0.966 | 0.691 | 0.962 | 0.119 | -0.528 | -0.979 | -0.491 | -0.224 | -0.529 | -0.247 | -0.841 | 0.204 |

— the supplement of paper PMC6555819
